Laboratory results from paper PMC7862700, “An all-to-all approach to the identification of sequence-specific readers for epigenetic DNA modifications on cytosine”.

Experiments:
Assay in all cases: DAPPL (digital affinity profiling via proximity ligation, sequencing); 10 mM Tris-HCl pH 7.5, 50 mM NaCl, 1 mM DTT, 4% glycerol, room temperature, 30 min; GST-TFs on glutathione beads, 16-mer random dsDNA library, 0.1% formaldehyde crosslink after washing; high values mean tight binding
Settings in all cases: protein: recombinant; tags: N-terminal GST; dsDNA, one strand shown
FLI1 = biological target: T1, FLI1 (Homo sapiens, UniProt Q01543 1-452)
T1 sequence: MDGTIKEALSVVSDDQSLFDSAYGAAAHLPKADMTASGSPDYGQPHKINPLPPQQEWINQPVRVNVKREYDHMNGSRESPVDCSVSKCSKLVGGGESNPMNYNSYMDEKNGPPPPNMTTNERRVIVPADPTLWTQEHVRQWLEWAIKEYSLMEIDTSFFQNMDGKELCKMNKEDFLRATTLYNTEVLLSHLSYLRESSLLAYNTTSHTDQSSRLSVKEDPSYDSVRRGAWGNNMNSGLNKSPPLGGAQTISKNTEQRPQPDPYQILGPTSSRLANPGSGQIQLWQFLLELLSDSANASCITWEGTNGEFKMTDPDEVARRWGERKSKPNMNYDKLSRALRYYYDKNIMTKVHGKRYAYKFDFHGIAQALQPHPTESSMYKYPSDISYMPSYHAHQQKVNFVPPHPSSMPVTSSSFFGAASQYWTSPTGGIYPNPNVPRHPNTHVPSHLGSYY
In short: (§1)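 Binding signal is defined as a hexamer's read frequency for one factor over its frequency for the tag-only sample. To obtain reads, GST-fused human transcription factors were expressed in yeast, captured on glutathione beads, barcoded with DNA and pooled with that sample. Pools met 200 nmole of a 16-mer random double-stranded DNA library in Tris/NaCl/DTT/glycerol buffer for 30 min at room temperature before washing, 0.1% formaldehyde crosslinking, proximity ligation (BsaI/T4 ligase, 1 h, 37 °C), PCR and Illumina NextSeq500 sequencing.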

ELK1 = biological target: T2, ELK1 (Homo sapiens, UniProt P19419 1-428)
T2 sequence: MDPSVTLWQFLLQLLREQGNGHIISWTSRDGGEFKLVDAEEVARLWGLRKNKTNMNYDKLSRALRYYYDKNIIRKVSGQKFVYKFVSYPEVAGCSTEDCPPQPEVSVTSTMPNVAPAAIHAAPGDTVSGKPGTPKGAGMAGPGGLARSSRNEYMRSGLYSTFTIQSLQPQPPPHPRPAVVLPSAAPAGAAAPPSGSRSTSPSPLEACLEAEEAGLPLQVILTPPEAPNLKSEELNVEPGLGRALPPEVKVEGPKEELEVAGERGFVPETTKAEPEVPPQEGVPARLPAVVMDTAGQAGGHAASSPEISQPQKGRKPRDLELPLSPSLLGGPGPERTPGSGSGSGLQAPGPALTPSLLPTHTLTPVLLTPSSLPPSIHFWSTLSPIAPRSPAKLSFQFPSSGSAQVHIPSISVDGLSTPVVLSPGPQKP
In short: as §1

GABPA = biological target: T3, GABPA (Homo sapiens, UniProt Q06546 1-454)
T3 sequence: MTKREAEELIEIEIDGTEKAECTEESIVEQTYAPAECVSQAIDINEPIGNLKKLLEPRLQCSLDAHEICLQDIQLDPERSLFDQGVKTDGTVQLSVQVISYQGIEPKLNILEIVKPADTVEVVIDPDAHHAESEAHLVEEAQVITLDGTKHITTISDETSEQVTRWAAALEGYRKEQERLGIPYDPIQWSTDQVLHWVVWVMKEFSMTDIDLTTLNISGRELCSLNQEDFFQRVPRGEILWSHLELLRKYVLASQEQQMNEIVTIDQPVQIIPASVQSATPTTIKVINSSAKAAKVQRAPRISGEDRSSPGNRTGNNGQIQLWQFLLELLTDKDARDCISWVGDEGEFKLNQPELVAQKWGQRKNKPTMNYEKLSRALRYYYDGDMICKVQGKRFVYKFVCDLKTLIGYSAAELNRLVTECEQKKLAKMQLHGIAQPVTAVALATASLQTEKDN
In short: as §1

ERG = biological target: T4, ERG (Homo sapiens, UniProt P11308 1-479)
T4 sequence: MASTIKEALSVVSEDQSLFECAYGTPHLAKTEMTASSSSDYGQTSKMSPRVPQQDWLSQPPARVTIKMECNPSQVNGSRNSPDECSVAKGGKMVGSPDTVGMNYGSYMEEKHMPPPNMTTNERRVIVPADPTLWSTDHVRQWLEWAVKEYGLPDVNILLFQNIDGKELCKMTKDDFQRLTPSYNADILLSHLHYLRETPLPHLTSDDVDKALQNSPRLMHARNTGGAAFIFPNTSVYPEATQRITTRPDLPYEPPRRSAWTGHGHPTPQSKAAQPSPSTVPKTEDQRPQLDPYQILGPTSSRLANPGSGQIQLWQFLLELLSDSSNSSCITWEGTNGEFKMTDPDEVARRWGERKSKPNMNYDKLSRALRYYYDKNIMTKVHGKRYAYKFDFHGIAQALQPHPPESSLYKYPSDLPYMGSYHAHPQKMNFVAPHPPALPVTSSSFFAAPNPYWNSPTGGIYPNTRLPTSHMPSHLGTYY
In short: as §1

ELF1 = ELF1 (Homo sapiens, UniProt P32519 1-619)
Sequence of ELF1 (P32519 whole entry): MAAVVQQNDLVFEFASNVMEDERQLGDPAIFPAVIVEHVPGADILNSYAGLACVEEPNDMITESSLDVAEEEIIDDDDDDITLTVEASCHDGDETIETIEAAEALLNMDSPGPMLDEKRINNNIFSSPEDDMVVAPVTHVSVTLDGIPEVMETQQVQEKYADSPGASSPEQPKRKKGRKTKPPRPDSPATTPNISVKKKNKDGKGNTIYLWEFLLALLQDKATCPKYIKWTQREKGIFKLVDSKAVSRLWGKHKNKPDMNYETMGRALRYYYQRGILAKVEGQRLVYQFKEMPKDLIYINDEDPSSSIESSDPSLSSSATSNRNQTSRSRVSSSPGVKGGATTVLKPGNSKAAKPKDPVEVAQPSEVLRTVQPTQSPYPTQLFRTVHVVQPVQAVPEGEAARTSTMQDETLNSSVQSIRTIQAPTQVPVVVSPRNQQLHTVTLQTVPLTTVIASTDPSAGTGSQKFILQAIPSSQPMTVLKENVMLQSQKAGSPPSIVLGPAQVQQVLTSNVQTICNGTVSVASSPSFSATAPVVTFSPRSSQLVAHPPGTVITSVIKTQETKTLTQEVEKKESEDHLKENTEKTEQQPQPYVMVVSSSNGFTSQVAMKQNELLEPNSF
In short: as §1

EHF = biological target: T5, EHF (Homo sapiens, UniProt Q9NZC4 1-300)
T5 sequence: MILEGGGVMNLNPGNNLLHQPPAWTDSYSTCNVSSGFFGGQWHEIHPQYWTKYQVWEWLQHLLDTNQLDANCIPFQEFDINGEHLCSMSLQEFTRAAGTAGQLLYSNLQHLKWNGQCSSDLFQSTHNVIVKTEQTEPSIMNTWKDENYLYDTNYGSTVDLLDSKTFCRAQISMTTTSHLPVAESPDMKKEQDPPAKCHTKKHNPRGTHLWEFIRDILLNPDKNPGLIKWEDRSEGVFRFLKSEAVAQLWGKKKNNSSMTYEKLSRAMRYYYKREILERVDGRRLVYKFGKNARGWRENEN
In short: as §1

SPI1 = SPI1 (Homo sapiens, UniProt P17947 1-270)
In short: as §1

SPIB = SPIB (Homo sapiens, UniProt Q01892 1-262)
Sequence of SPIB (Q01892 whole entry): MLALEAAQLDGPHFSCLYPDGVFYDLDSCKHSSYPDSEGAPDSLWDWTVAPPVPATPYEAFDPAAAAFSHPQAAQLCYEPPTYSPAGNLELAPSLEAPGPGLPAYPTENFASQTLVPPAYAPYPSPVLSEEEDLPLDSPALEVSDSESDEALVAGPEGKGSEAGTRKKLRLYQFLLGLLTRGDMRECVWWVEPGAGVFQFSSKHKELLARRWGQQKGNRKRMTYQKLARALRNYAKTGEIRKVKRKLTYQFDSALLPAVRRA
In short: as §1

ELK3 = biological target: T6, ELK3 (Homo sapiens, UniProt P41970 1-407)
T6 sequence: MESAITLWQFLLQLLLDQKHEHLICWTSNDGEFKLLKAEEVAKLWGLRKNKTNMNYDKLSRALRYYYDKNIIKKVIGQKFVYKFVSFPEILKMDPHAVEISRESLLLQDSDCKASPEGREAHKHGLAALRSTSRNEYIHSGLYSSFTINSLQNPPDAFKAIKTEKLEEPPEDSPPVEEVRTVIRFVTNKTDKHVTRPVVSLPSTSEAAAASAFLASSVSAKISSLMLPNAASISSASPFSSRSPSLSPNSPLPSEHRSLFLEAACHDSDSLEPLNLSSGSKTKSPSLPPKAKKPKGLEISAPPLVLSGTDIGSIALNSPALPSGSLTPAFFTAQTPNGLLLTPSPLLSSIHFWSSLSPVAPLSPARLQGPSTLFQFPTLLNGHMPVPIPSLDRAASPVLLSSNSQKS
In short: as §1

Sequence | binding signal (FLI1) | binding signal (ELK1) | binding signal (GABPA) | binding signal (ERG) | binding signal (ELF1) | binding signal (EHF) | binding signal (SPI1) | binding signal (SPIB) | binding signal (ELK3)
ATCATC | 1.17 fold enrichment (6-mer frequency, TF over GST control) | 1.2 fold enrichment (6-mer frequency, TF over GST control) | 1.19 fold enrichment (6-mer frequency, TF over GST control) | 1.17 fold enrichment (6-mer frequency, TF over GST control) | 1.25 fold enrichment (6-mer frequency, TF over GST control) | 1.25 fold enrichment (6-mer frequency, TF over GST control) | 1.14 fold enrichment (6-mer frequency, TF over GST control) | 1.19 fold enrichment (6-mer frequency, TF over GST control) | 1.08 fold enrichment (6-mer frequency, TF over GST control)
CTCACG | 1.36 fold enrichment (6-mer frequency, TF over GST control) | 1.33 fold enrichment (6-mer frequency, TF over GST control) | 1.33 fold enrichment (6-mer frequency, TF over GST control) | 1.33 fold enrichment (6-mer frequency, TF over GST control) | 1.25 fold enrichment (6-mer frequency, TF over GST control) | 1.31 fold enrichment (6-mer frequency, TF over GST control) | 1.22 fold enrichment (6-mer frequency, TF over GST control) | 1.32 fold enrichment (6-mer frequency, TF over GST control) | 1.41 fold enrichment (6-mer frequency, TF over GST control)
ACTTGC | 1.46 fold enrichment (6-mer frequency, TF over GST control) | 1.48 fold enrichment (6-mer frequency, TF over GST control) | 1.42 fold enrichment (6-mer frequency, TF over GST control) | 1.41 fold enrichment (6-mer frequency, TF over GST control) | 1.37 fold enrichment (6-mer frequency, TF over GST control) | 1.52 fold enrichment (6-mer frequency, TF over GST control) | 1.54 fold enrichment (6-mer frequency, TF over GST control) | 1.35 fold enrichment (6-mer frequency, TF over GST control) | 1.35 fold enrichment (6-mer frequency, TF over GST control)
ACGTTT | 1.21 fold enrichment (6-mer frequency, TF over GST control) | 1.18 fold enrichment (6-mer frequency, TF over GST control) | 1.18 fold enrichment (6-mer frequency, TF over GST control) | 1.27 fold enrichment (6-mer frequency, TF over GST control) | 1.17 fold enrichment (6-mer frequency, TF over GST control) | 1.16 fold enrichment (6-mer frequency, TF over GST control) | 1.12 fold enrichment (6-mer frequency, TF over GST control) | 1.35 fold enrichment (6-mer frequency, TF over GST control) | 1.2 fold enrichment (6-mer frequency, TF over GST control)
CTTGTA | 1.5 fold enrichment (6-mer frequency, TF over GST control) | 1.36 fold enrichment (6-mer frequency, TF over GST control) | 1.37 fold enrichment (6-mer frequency, TF over GST control) | 1.33 fold enrichment (6-mer frequency, TF over GST control) | 1.41 fold enrichment (6-mer frequency, TF over GST control) | 1.42 fold enrichment (6-mer frequency, TF over GST control) | 1.39 fold enrichment (6-mer frequency, TF over GST control) | 1.44 fold enrichment (6-mer frequency, TF over GST control) | 1.25 fold enrichment (6-mer frequency, TF over GST control)
TTTTCA | 1.12 fold enrichment (6-mer frequency, TF over GST control) | 1.19 fold enrichment (6-mer frequency, TF over GST control) | 1.3 fold enrichment (6-mer frequency, TF over GST control) | 1.17 fold enrichment (6-mer frequency, TF over GST control) | 1.18 fold enrichment (6-mer frequency, TF over GST control) | 1.22 fold enrichment (6-mer frequency, TF over GST control) | 1.29 fold enrichment (6-mer frequency, TF over GST control) | 1.27 fold enrichment (6-mer frequency, TF over GST control) | 1.09 fold enrichment (6-mer frequency, TF over GST control)
CAATAT | 1.27 fold enrichment (6-mer frequency, TF over GST control) | 1.29 fold enrichment (6-mer frequency, TF over GST control) | 1.26 fold enrichment (6-mer frequency, TF over GST control) | 1.2 fold enrichment (6-mer frequency, TF over GST control) | 1.28 fold enrichment (6-mer frequency, TF over GST control) | 1.24 fold enrichment (6-mer frequency, TF over GST control) | 1.23 fold enrichment (6-mer frequency, TF over GST control) | 1.23 fold enrichment (6-mer frequency, TF over GST control) | 1.31 fold enrichment (6-mer frequency, TF over GST control)
